Bioassay records from PubChem BioAssay.
S2 tox: cell viability loss in ATXN counter-screen. S2 cells (HEK-293 line with an ATXN2-luciferase reporter) viability, CellTiter-Fluor protease fluorescence, 24 h. Potency, µM (highest dose often 56.7 µM), usual class: cytotoxic. 400,000 tested, 0.49% active; note: nearly all actives have a fitted effect of over 40% in size
Nrf2 activator: Nrf2 pathway activation. AREc32 ARE-luciferase reporter (MCF7-derived line), luminescence, 24 h. 410,000 tested, 0.31% active. Potency, µM (doses to about 46.1 µM), for the others: at the highest dose activation, most hits filed as activators; note: % of control where 0% means no effect; nearly all actives have a fitted effect of over 65% in size
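Quantitative high-throughput format: AREc32 reporter cells, 1000 per well, received compound by pin transfer and were incubated 24 hr at 37 deg C, 5% CO2, before Steady-Glo luminescence detection.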
ATXN2 expr inh: reduces ATXN2 reporter expression in HEK-293 cells; HEK-293 ATXN2-luciferase reporter, luminescence, 24 h; Potency, µM (highest dose often 57 µM), without a hit: at the top dose activity change, negative = inhibition, hits mostly inhibitors; 360,000 tested, 0.72% active; note: % is set by controls: 0 for no effect and ±100 for the full control effect; nearly all actives have a fitted effect of over 55% in size
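qHTS (up to 57 uM final) was run with 24 h compound exposure of reporter cells at 37 °C. Each well was multiplexed: SteadyGlo luminescence measured ATXN2-luciferase expression after a fluorogenic Gly-Phe-AFC viability readout (25 uM final).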
A549 tox: kills or reduces viability of A549 cells in Nrf2 counter-screen; 390,000 tested, 0.16% active; Potency, µM (doses to about 46 µM), for the others: at the top dose activity change, negative = cytotoxicity, usual class: inhibitors; AID 504648; A549 ARE-Fluc cells, CellTiter-Fluor viability, 18-24 h; note: % is set by controls: 0 for no effect and ±100 for the full control effect
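A549 ARE_Fluc cells in 5% FBS OPTI-MEM were exposed to compounds in concentration-response for 18-24 h at 37 deg C. Viability was read by CellTiter-Fluor fluorescence (Ex 405/Em 525) after 30 min, before the luciferase read.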
Nrf2 inh: inhibitors of Nrf2 signaling. A549 ARE-Fluc reporter, luciferase luminescence, 18-24 h. Potency, µM (series often up to 46 µM), for the others: at the top dose activity change, negative = inhibition, usual class: inhibitors. 360,000 tested, 2.1% active; note: % is set by controls: 0 for no effect and ±100 for the full control effect; nearly all actives have a fitted effect of over 60% in size
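Quantitative HTS in A549 cells stably bearing an antioxidant response element-firefly luciferase construct. Inhibition of Nrf2-driven transcription was scored by luminescence after 18-24 h of compound exposure at 37 °C.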
* marks the source's active call; other numbers are inactive results; i = inactive; ? = inconclusive; / = not tested or not shown; ! = not confirmed by another sample; [ ] = dose if it differs, or a comment. Most compounds without a hit are left out; they make up all but 2.9% or so of the library. Calls come from the whole dose curve; as a rule, active = well fitted curve in the direction sought with a large enough effect; inconclusive = small, poorly fitted or top-dose-only effect, or another doubt; inactive = no such curve, though single readings can be large; an effect the other way counts as inactive or inconclusive. Potency is the fitted concentration of half-maximal effect.

SMILES	S2 tox	Nrf2 activator	ATXN2 expr inh	A549 tox	Nrf2 inh
CC(=O)Nc1ccc(S(=O)(=O)N2CCC(c3nnc(-c4ccc(C)cc4)o3)CC2)cc1	18µM*	10%	20µM*!	-29%	?
COC(=O)c1cc(NS(=O)(=O)c2cccs2)cc(NS(=O)(=O)c2cccs2)c1	i	-1%	0%	1%	2%
COCc1ccc(C(=O)NC2CCCc3c2cnn3-c2ccc(C)c(C)c2)o1 (stereo unspecified)	i	-1%	?	-6%	15µM*
CC[C@@H](C(=O)[C@@H](C)[C@@H](O)[C@H](C)CCc1ccc(C)c(O)c1C(=O)O)[C@H]1O[C@](CC)([C@H]2CC[C@](O)(CC)[C@H](C)O2)C[C@@H]1C	13µM*	-3%	20µM*	6.5µM*	5.2µM*
CCN(CC)S(=O)(=O)c1ccc(NC(=O)NCc2noc3ccc(C)cc23)cc1	?	0%	?	?	18µM*
Nc1ccc2c(c1)Cc1c(F)cccc1-2	i	10µM*	68%	1%	?
O=C(Nc1cccc([N+](=O)[O-])c1)c1[nH]ncc1Cl	i	5µM*	0%	12%	?
COc1ccccc1N1CCN(Cc2cc(Br)c(O)c3ncccc23)CC1	?	1%	3.8µM*	-8%	18µM*
COc1ccc(C(C#N)=C2C=CC(=NO)C=C2)cc1	?	1.3µM*	56%	-10%	-4%
CCCCCOC(=O)C1=C(C)NC(=O)NC1c1ccccc1 (stereo unspecified)	i	4%	13%	11%	-4%
CCOC(=O)C1(C)CCN1C(=O)c1cc(OC)c(OC)c(OC)c1 (stereo unspecified)	i	2%	-3%	/	/
O=C(NCc1cccs1)c1ccc(CSc2nc3cccnc3n2Cc2ccccc2)cc1	?	4%	-14%	-19%	?
CN(C)c1ccc2nc3ccc(=O)cc-3sc2c1	i	-4%	/	/	/
CC1CC=CC2C1C(=O)N(Cc1ccccc1)C2c1ccc2ccccc2c1C=Cc1ccccc1 (stereo unspecified)	/	/	/	-13%	?
CC(/C=C/c1ccc(N(C)C)cc1)=N\N=C1\NC(=O)CC(C(=O)Nc2ccccc2)S1 (stereo unspecified)	i	4%	4%	-28%	-22%
O=c1nc(N/N=C/c2c[nH]c3ccccc23)cn[nH]1	i	1%	-23%	-9%	?
COc1cc(NC(=O)C2CCCN(S(=O)(=O)c3ccc4[nH]c(=O)ccc4c3)C2)cc(OC)c1 (stereo unspecified)	i	3%	3%	-13%	-30%
CC(=O)c1ccc(NC(=O)CSc2nc3nn(-c4ccccc4)c(=O)c-3c3n2CCCCC3)cc1	i	2%	-17%	6%	-11%
C#CCOCCOCCOCCNc1nc(N2CCN(C(=O)C(Cc3cc4ccccc4[nH]3)n3cc(C(N)Cc4ccc(O)cc4)nn3)CC2)nc(N2CCN(C(=O)C(Cc3cc4ccccc4[nH]3)n3cc(C(N)Cc4ccc(O)cc4)nn3)CC2)n1 (stereo unspecified)	32µM*	0%	?	?	-1%
Nn1c(SCC(=O)N2CCCc3ccccc32)nnc1-c1ccccc1	i	0%	10%	-1%	/
O=C1COc2ccc(C(=O)COC(=O)/C=C/c3ccco3)cc2N1	i	2.2µM*	/	-6%	4%
COc1cc(-c2nc(CCNC(=O)c3ccco3)cs2)cc(OC)c1OC	i	2%	-7%	-11%	21%
Oc1ccc(N=Cc2ccc(OCc3ccccc3)cc2)cc1	?	14µM*	/	?	?
O=c1[nH]c(C2CCN(S(=O)(=O)c3ccccc3C(F)(F)F)CC2)nc2c1nnn2Cc1cccc(F)c1	i	2%	-34%	?	23µM*
Cc1ccc(OCc2ccc(C(=O)Nc3c(C)nn(Cc4c(F)c(F)c(F)c(F)c4F)c3C)o2)c([N+](=O)[O-])c1	?	3%	-24%	-29%	8.2µM*
SMILES	S2 tox	Nrf2 activator	ATXN2 expr inh	A549 tox	Nrf2 inh
O=C(CNc1ccc(Br)cc1)Nc1cccc(S(=O)(=O)N2CCCC2)c1	i	0%	-5%	?	21µM*
Cc1ccc(NC(=O)C2CCCN(c3ncnc4c3nc3n4CCCCC3)C2)cc1Cl (stereo unspecified)	i	-1%	-36%	-6%	-14%
O=C(/C=C/c1ccccc1Br)c1ccc2c(c1)OCO2	i	?	3%	8%	?
COc1ccc(C[C@H]2CN3C(=NC[C@@H]3C(C)C)N2C[C@H](C)NC(=O)c2ccc(C)c(Br)c2)cc1	18µM*	-4%	?	?	5%
CCn1c(=S)sc2c(=O)n(CC(=O)Nc3ccccc3C(F)(F)F)c(C)nc21	32µM*	0%	/	2%	17%
COc1ccccc1CNC(=O)C(=O)NCC(c1cccnc1)N1CCN(c2ccc(F)cc2)CC1 (stereo unspecified)	i	0%	-14%	?	21µM*
COc1ccc(CN2CCN(C(=O)c3ccc(S(=O)(=O)N4CCCCCC4)cc3)CC2)cc1F	i	1%	-37%	-20%	9.2µM*
N=c1n(CCO)c2ccccc2n1CCN1CCCCC1	i	0%	-18%	-2%	6%
CCOC(=O)c1sc(N2C(=O)C(O)=C(C(=O)c3ccc(C)o3)C2c2cccc([N+](=O)[O-])c2)nc1C (stereo unspecified)	i	1%	-12%	?	23µM*
O=C1c2ccccc2-c2c1cccc2C(=O)N1CCCCCC1	i	0%	6%	2%	?
CCc1ccc(S(=O)(=O)Nc2cccc(-c3ccc4nncn4n3)c2)s1	i	3%	-2%	1%	?
Cc1sc2cc3c(c(C(=O)c4ccccc4)[n+]2c1C)-c1cccc2cccc-3c12	?	0%	11µM*	?	?
CCn1cc(S(=O)(=O)N2CCN(c3ccc(Cl)cc3)CC2)cn1	i	0%	1%	-14%	12µM*
COc1cc(C2Nc3cccc4cccc(c34)N2)ccc1O	?	1%	-6%	-11%	-5%
CCOC(=O)NC(=O)CSc1ccc(S(=O)(=O)N2CCCCC2)cn1	i	-1%	/	1%	5%
Cc1ccc(OCc2ccc(C(=O)NN)o2)c([N+](=O)[O-])c1	?	4%	/	-2%	14%
CCC(=O)NC(c1cccs1)c1cc([N+](=O)[O-])c2cccnc2c1OC (stereo unspecified)	i	0%	6%	/	/
COCCCNC(=S)NNC(=O)C1CC1c1ccc(C(C)(C)C)cc1 (stereo unspecified)	i	-1%	/	-2%	21µM*
CCOC(=O)C1=C(COC(=O)Cc2ccc(OC)c(OC)c2)NC(=O)NC1C (stereo unspecified)	?	0%	0%	2%	-3%
